Records with an inconclusive call do not appear. The source made the active and inactive calls. Unless noted, calls follow the shape of the dose curve; as a rule, active = well fitted curve in the direction sought with a large enough effect; inconclusive = small, poorly fitted or top-dose-only effect, or another doubt; inactive = no such curve, though single readings can be large; an effect the other way counts as inactive or inconclusive.

Experiment [1] can be described thus: qHTS assay to identify small molecule inhibitors of chordoma cells - UCH-1 (AID 1259355). Also: nearly all actives have a fitted effect of over 55% in size. Also: potency is read from the fitted curve at half-maximal effect. Summed up: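 Luminescent ATP read-out (CellTiter-Glo, 30min at room temperature) measured viability of UCH-1 cells exposed for 48hr to test drugs at 15 concentrations, co-dosed with a five-agent combination of auranofin, camptothecin, doxorubicin, rubitecan and topotecan.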

Experiment [2] can be described thus: P-glycoprotein substrates identified in KB-8-5-11 adenocarcinoma cell line, qHTS therapeutic library screen (AID 1346987). Also: nearly all actives have a fitted effect of over 65% in size. Also: potency is read from the fitted curve at half-maximal effect. The procedure, abridged: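 P-gp-mediated resistance screen: KB-8-5-11 cells treated 72 h with compounds in dose-response. CellTiter-Glo viability.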
In general terms: qHTS replaces the single test concentration by a dilution series.

Experiment [3] in a line: qHTS assay to identify small molecule inhibitors of chordoma cells - UCH-2 (AID 1259356). Also: potency is read from the fitted curve at half-maximal effect.
Experiment [4] in a line: qHTS profiling of the MIPE4 collection as inhibitors of Plasmodium falciparum (3D7) proliferation (AID 743344; call rule not given here;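 also: scaled between DMSO vehicle wells and 0.29 µM artemisinin as full inhibition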). The following applies: P. falciparum 3D7 in erythrocytes, SYBR Green DNA fluorescence, 72 h; at 28.5 µM (top of the series) unless noted. Summed up: (§1)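 Erythrocytes infected with P. falciparum (0.3% parasitemia, 2.5% hematocrit) incubated with compounds 72 h at 37 C, 5% CO2. Lysis with saponin/Triton buffer containing SYBR Green I, overnight at room temperature in the dark; DNA fluorescence (485/535 nm) normalised to 0.29 uM artemisinin and DMSO.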

The nature of experiment [5]: qHTS profiling of the MIPE4 collection as inhibitors of Plasmodium falciparum (DD2) proliferation (AID 743345; call rule not given here). The following applies: P. falciparum Dd2 in erythrocytes, SYBR Green DNA, 72 h; at 28.5 µM (top of the series) unless noted. Summed up:
as §1

Experiment [6] in a line: qHTS profiling of the MIPE4 collection as inhibitors of Plasmodium falciparum (DD2) proliferation (Rep 2) (AID 743346; call rule not given here). The following applies: P. falciparum Dd2 in erythrocytes, SYBR Green DNA, 72 h; at 28.5 µM (top of the series) unless noted. The procedure, abridged:
as §1

A short description of experiment [7]: qHTS profiling of the MIPE4 collection as inhibitors of Plasmodium falciparum (HB3) proliferation (AID 743347; call rule not given here;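 also: plate controls were DMSO vehicle wells for no effect and artemisinin wells for full effect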). The conditions noted are these: P. falciparum HB3 in erythrocytes, SYBR Green DNA, 72 h; at 28.5 µM (top of the series) unless noted. Summed up: as §1
The nature of experiment [8]: P-glycoprotein substrates identified in KB-3-1 adenocarcinoma cell line, qHTS therapeutic library screen (AID 1346986). Also: % is scaled to controls: 0 for no effect and ±100 for the full control effect; nearly all actives have a fitted effect of over 60% in size. Summed up:
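KB-3-1 parental cells and P-gp-overexpressing KB-8-5-11 (colchicine omitted during assay) plated at 500 cells/well, dosed in dose-response, incubated 72 h at 37 degree C. CellTiter-Glo luminescence read; KB-8-5-11 also tested with tariquidar.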

Experiment [9] can be described thus: qHTS profiling for inhibitors of Plasmodium falciparum (3D7) proliferation (AID 743322).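 Also: infected erythrocytes exposed to compound for 72 h before lysis; 100% = DMSO vehicle wells and 0% = 0.29 µM artemisinin.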 The following applies: P. falciparum 3D7 proliferation; at 28.7 µM (top of the series) unless noted. The procedure, abridged: as §1
Experiment [10] is described as follows: qHTS profiling for inhibitors of Plasmodium falciparum (DD2) proliferation (AID 743323; call rule not given here). The following applies: lower = more inhibition; at 28.7 µM (top of the series) unless noted. Summed up: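 Parasite DNA quantified by SYBR Green fluorescence (ex 485, em 535 nm) after saponin/Triton lysis and overnight dark incubation. Cultures: 0.3% parasitemia, 2.5% hematocrit, 72 h, 37 C; data scaled between DMSO and 0.29 uM artemisinin.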

A short description of experiment [11]: qHTS profiling for inhibitors of Plasmodium falciparum (HB3) proliferation (AID 743324).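 Also: 100% = DMSO vehicle wells and 0% = artemisinin-treated control wells.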 The conditions noted are these: Plasmodium falciparum HB3 blood-stage proliferation; at 28.7 µM (top of the series) unless noted. Summed up: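 P. falciparum HB3 grown in erythrocytes (0.3% parasitemia, 2.5% hematocrit final) with compound for 72 h at 37 C, 5% CO2. Parasite DNA detected by SYBR Green after saponin/triton lysis overnight; normalized to 0.29 uM artemisinin and DMSO.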

Regarding `COc1ccc(C[C@H](N)C(=O)N[C@H]2[C@@H](O)[C@H](n3cnc4c(N(C)C)ncnc43)O[C@@H]2CO)cc1`, the Potency in [1] is 11.2 µM (active). Besides, in [2], the Potency entry was “inactive”.
For the compound `CCOC(C)=O`, the Potency entry in experiment [1] and in experiment [3] was “inactive” in each case.
`CCNC(=O)[C@@H]1CCCN1C(=O)[C@H](CCCN=C(N)N)NC(=O)[C@H](CC(C)C)NC(=O)[C@@H](Cc1c[nH]c2ccccc12)NC(=O)[C@H](Cc1ccc(O)cc1)NC(=O)[C@H](CO)NC(=O)[C@H](Cc1c[nH]c2ccccc12)NC(=O)[C@H](Cc1cnc[nH]1)NC(=O)[C@@H]1CCC(=O)N1`: the Potency in experiment [1] was 31.6 µM (active); in experiment [3] it was 18.3 µM (active); in experiment [2], 8.2 µM (active).
For the compound `Nc1ncnc2c1ncn2[C@@H]1O[C@H](COP(=O)(O)OP(=O)(O)OP(=O)(O)O)[C@@H](O)[C@H]1O`, the Potency result in experiment [1] and in [3] was “inactive” throughout.
`C#C[C@]1(O)CC[C@H]2[C@@H]3CCC4=CCCC[C@@H]4[C@H]3C(=C)C[C@@]21CC`: the Potency entry in experiment [1] and in [3] was “inactive” throughout.
Turning to `CC1(C)S[C@@H]2[C@H](NC(=O)C(N)c3ccccc3)C(=O)N2[C@H]1C(=O)OC1OC(=O)c2ccccc21` (stereo partly specified), the Potency result in experiment [1] and in experiment [3] was “inactive” throughout.
Consider `Cc1cc(C(=O)NNCc2ccccc2)no1`, for which the Potency entry in experiment [1] and in experiment [3] was “inactive” throughout.
As to `COC(=O)[C@H]1[C@H]2C[C@@H]3c4[nH]c5ccccc5c4CCN3C[C@H]2C[C@@H](OC(=O)c2cc(OC)c(OC)c(OC)c2)[C@@H]1OC`, the Potency in experiment [1] is 10 µM (active); in [2] it was 4.11 µM (active).
Consider `O=C(Nc1ccc(Br)cc1)c1cc(Br)c(Br)s1`, for which the Potency entry in experiment [1] and in experiment [3] was “inactive” each time.
For `CCOC(=O)C1=C(C)NC(C)=C(C(=O)OCC)C1c1ccccc1C=CC(=O)OC(C)(C)C`, the parasite growth, % of DMSO control in experiment [4] turned out to be 6.3%. Further, the parasite growth remaining, % of DMSO control (lower = more inhibition) in experiment [5] worked out at 7.86%. Also, the parasite growth, % of control (lower = inhibition) in experiment [6] came out at 19.9%. Further, the growth, % of control in experiment [7] turned out to be 11.8%. Besides, the Potency entry in experiment [1] and in [3] was “inactive” throughout.
In the case of `COc1cc(-c2ccc(-[n+]3nc(-c4ccccc4)nn3-c3ccc([N+](=O)[O-])cc3)c(OC)c2)ccc1-[n+]1nc(-c2ccccc2)nn1-c1ccc([N+](=O)[O-])cc1`, the Potency in experiment [1] is 31.6 µM (active); in [3], 9.2 µM (active).
Regarding `CC[C@@H](C(=O)O)[C@@H]1O[C@@H]([C@@H](C)[C@H](O)[C@H](C)C(=O)[C@H](CC)[C@H]2O[C@]3(C=C[C@@H](O)[C@]4(CC[C@@](C)([C@H]5CC[C@](O)(CC)[C@H](C)O5)O4)O3)[C@H](C)C[C@@H]2C)[C@@H](C)C[C@@H]1C`, the values for the Potency in [1], in [3] and in [2] were 3.55 µM (active), 8.2 µM (active) and 2.31 µM (active), respectively.
On to `C/C1=C2N=C(/C=C3N=C(/C(C)=C4\[N-][C@@](C)([C@@H]5N=C1[C@](C)(CCC(=O)NCC(C)OP(=O)(O)O[C@H]1[C@@H](O)[C@@H](n6cnc7cc(C)c(C)cc76)O[C@@H]1CO)[C@H]5CC(N)=O)[C@@](C)(CC(N)=O)[C@@H]4CCC(N)=O)[C@@](C)(CC(N)=O)[C@@H]\3CCC(N)=O)C(C)(C)[C@@H]/2CCC(N)=O.CC(=O)O.[Co]` (stereo partly specified), for which the Potency entry in experiment [1], in experiment [3], in experiment [8] and in [2] was “inactive” throughout.
Consider `CC1(C)S[C@@H]2[C@H](NC(=O)C(C(=O)O)c3ccsc3)C(=O)N2[C@H]1C(=O)O` (stereo partly specified), for which the Potency entry in [1] and in experiment [3] was “inactive” each time.
With `Nc1nc(N)c2nc(CNc3ccc(C(=O)N[C@@H](CCC(=O)O)C(=O)O)cc3)cnc2n1`, the Potency entry in experiment [3] was “inactive”.
In experiment [9], `CN1CCC(CN2c3ccccc3Sc3ccccc32)C1` (stereo unspecified) returned a remaining parasite growth % (stronger effect = lower value) of 32.6%. Further, in [10], the activity, percent of control stood at 26.9%. The remaining proliferation (% of control), lower = more inhibition in experiment [11] is 21.8%. Further, the Potency result in experiment [1] was “inactive”.
As for `C[C@]12CCC(=O)C=C1CC[C@@H]1[C@@H]2[C@@H](O)C[C@@]2(C)[C@H]1CC[C@]2(O)C(=O)COP(=O)(O)O`, the Potency entry in experiment [3] and in experiment [2] was “inactive” in each case.
In the case of `COc1ccc(C[C@@H](C)NC[C@H](O)c2ccc(O)c(NC=O)c2)cc1`, the Potency result in experiment [3] and in experiment [2] was “inactive” throughout.
With `C=CC1=C(C)C2=CC3=NC(=C(CC(=O)[O-])C4=NC(=C(C)C4=C([O-])[O-])C=c4[n-]c(c(C)c4CC)=CC1=N2)C(CCC(=O)[O-])C3C.[Cu+2].[Na+].[Na+].[Na+]` (stereo unspecified), the Potency entry in experiment [3] was “inactive”.
With `OCCO[C@@H]1[C@@H](O)[C@H](O)[C@@H](CO)O[C@@H]1O`, the Potency entry in experiment [3] and in experiment [2] was “inactive” each time.
Regarding `CC(=O)OCC(=O)[C@@]12OC3(CCCC3)O[C@@H]1C[C@H]1[C@@H]3CCC4=CC(=O)C=C[C@]4(C)[C@@]3(F)[C@@H](O)C[C@@]12C`, the Potency entry in [3] and in [2] was “inactive” throughout.
In the case of `CO[C@H]1C[C@@H]2CC[C@@H](C)[C@@](O)(O2)C(=O)C(=O)N2CCCC[C@H]2C(=O)O[C@H]([C@H](C)C[C@@H]2CC[C@@H](OCCO)[C@H](OC)C2)CC(=O)[C@H](C)/C=C(\C)[C@@H](O)[C@@H](OC)C(=O)[C@H](C)C[C@H](C)/C=C/C=C/C=C/1C`, the Potency result in experiment [3] is “inactive”.
Regarding `CCCCCCCCCCCCCC[n+]1ccc(C)cc1`, the Potency in experiment [3] was 25.9 µM (active). Moreover, in [2], the Potency entry was “inactive”.
In the case of `O=C(O)c1cc(O)c2c(c1)[O][Bi][O]2`, the Potency entry in experiment [3] and in [2] was “inactive” throughout.
As for `CCCCC(CC)COC(=O)CC(C(=O)OCC(CC)CCCC)S(=O)(=O)O` (stereo unspecified), in [3], the Potency result was “inactive”.
On the same count and under the same terms, under `CN(C)CCCN1c2ccccc2C(C)(C)c2ccccc21` stands “inactive”; under `CC(C)C(=O)OCC(=O)[C@@]12O[C@H](C3CCCCC3)O[C@@H]1C[C@H]1[C@@H]3CCC4=CC(=O)C=C[C@]4(C)[C@H]3[C@@H](O)C[C@@]12C`, “inactive”.
For `CC(C)NCC1CCc2cc(CO)c([N+](=O)[O-])cc2N1` (stereo unspecified), the Potency entry in [3] and in [2] was “inactive” each time.
For the compound `Nc1c(Br)cc(Br)cc1CNC1CCC(O)CC1` (stereo unspecified), the Potency result in experiment [3] was “inactive”.
Still for that read-out and setting: under `O=S(=O)(O)c1ccc2c(N=Nc3ccc(S(=O)(=O)O)c4ccccc34)c(O)c(S(=O)(=O)O)cc2c1` stands “inactive”; under `CN(C)CC/C=C1/c2ccccc2CSc2ccccc21`, “inactive”; under `CC1(C)C(C=C(Cl)Cl)C1C(=O)OCc1cccc(Oc2ccccc2)c1` (stereo unspecified), “inactive”.
`CC1=C(/C=C/C(C)=C/C=C/C(C)=C/C=C/C=C(C)/C=C/C=C(C)/C=C/C2=C(C)CCCC2(C)C)C(C)(C)CCC1`: the Potency result in experiment [3] and in experiment [2] was “inactive” throughout.

(Values after PubChem BioAssay (NCATS).)
